Assay outcomes as filed in PubChem BioAssay.
ELG1 DNA repair = qHTS screen for small molecules that inhibit ELG1-dependent DNA repair in human embryonic kidney (HEK293T) cells expressing luciferase-tagged ELG1; hit rate 2.3% among 330,000; Potency, µM (titrated, usually from 46.1 µM), for the others: top-dose activity change, negative = inhibition, hits mostly inhibitors; AID 504467, 2011; HEK293T ELG1-luciferase reporter, luminescence, 16 h; DNA damage induced by 5-fluorouridine; also: nearly all actives have a fitted effect of over 55% in size
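5-Fluorouridine DNA damage + compound/DMSO, 2,000 cells/well, 16 h, 37 °C/5% CO2. ONE-Glo, 30 min RT, luminescence. Readout = decrease in reporter signal.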
Gal4-VP16 FLuc = VP16 counterscreen qHTS for inhibitors of ROR gamma transcriptional activity; hit rate 3.5% among 310,000; Drosophila S2 Gal4-VP16 UAS-luciferase, luminescence, 20 h; Potency, µM (highest dose often 53.6 µM), for inactives: at the highest dose activity, negative = inhibition, most hits filed as inhibitors;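 also: Gal4-VP16 expression switched on by copper sulfate through the metallothionein promoter; nearly all actives have a fitted effect of over 50% in size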
RORg inh = qHTS for inhibitors of ROR gamma transcriptional activity; Potency, µM (highest dose often 53.6 µM), for inactives: top-dose activity change, negative = inhibition, most hits filed as inhibitors; AID 2551, 2010; Drosophila S2 Gal4-RORgamma UAS-luciferase reporter, 20 h; hit rate 5.4% among 310,000; also: nearly all actives have a fitted effect of over 60% in size
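Stable Schneider cell line, Gal4 DNA-binding domain fused to ROR gamma, UAS-luciferase. Cmpd 1 hr RT → CuSO4 700 uM final → 20 hr RT → luciferase reagent 10 min → luminescence.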
ALOX12 inh = Primary qHTS assay for inhibitors of human arachidonate 12S-lipoxygenase (ALOX12): Round 2 | Polyunsaturated fatty acid lipoxygenase ALOX12 (Homo sapiens), P18054 | purified 12hLO, xylenol orange hydroperoxide absorbance | Potency, µM (titrated, usually from 108 µM), inactives show at the top dose activity change, negative = inhibition, usual class: inhibitors | hit rate 1.1% among 580,000
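Purified human 12hLO at 150 nM in 25 mM Hepes, 0.01% Triton X-100, pH 7.0, preincubated 15 min at room temperature with compound. Reaction started with 40 uM arachidonic acid, 30 min at room temperature. Hydroperoxide measured by Fe-xylenol orange, 573/405 nm absorbance ratio.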
TDP1 cell noCPT = qHTS for Inhibitors of human tyrosyl-DNA phosphodiesterase 1 (TDP1): qHTS in cells in absence of CPT; AID 686978, 2013; Potency, µM (titrated, usually from 46.2 µM), inactives show at the top dose activity change, negative = growth inhibition, actives largely listed as inhibitors; DT40 Tdp1-/- hTDP1 cells, no CPT, ATP luminescence, 48 h; hit rate 15% among 420,000; also: nearly all actives have a fitted effect of over 55% in size
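Camptothecin absent (DMSO only). Human TDP1-complemented DT40 knockout cells, 400 cells/well, 37 °C for minimum 48 hr; ATP measured via CellTiter-Glo, 30 min dark incubation, luminescence.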
DT40 TDP1 CPT = qHTS for Inhibitors of human tyrosyl-DNA phosphodiesterase 1 (TDP1): qHTS in cells in presence of CPT; chicken DT40 Tdp1-/-;hTDP1 cells + 20 nM CPT, ATP luminescence, 48 h; hit rate 12% among 420,000; Potency, µM (top dose mostly 46.2 µM), without a hit: at the highest dose activity change, negative = growth inhibition, hits mostly inhibitors; also: nearly all actives have a fitted effect of over 55% in size
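Cell growth measured by CellTiter-Glo luminescence after a minimum 48 h, 37 C compound exposure with 20 nM CPT in Tdp1-knockout DT40 cells stably expressing hTDP1, seeded 400/well; qHTS titration format.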
Starred values were filed as active, the others as inactive; u = inconclusive; x = no result given; ! = not active in a repeat; [ ] = another dose, or the depositor's remark. Compounds with a hit are over-represented: about 15% of the library has one in this group of screens. Calls follow the shape of the dose curve; as a rule, active = well fitted curve in the direction sought with a large enough effect; inconclusive = small, poorly fitted or top-dose-only effect, or another doubt; inactive = no such curve, though single readings can be large; an effect the other way counts as inactive or inconclusive. % is scaled to controls: 0 for no effect and ±100 for the full control effect; potency is read from the fitted curve at half-maximal effect.

SMILES	ELG1 DNA repair	Gal4-VP16 FLuc	RORg inh	ALOX12 inh	TDP1 cell noCPT	DT40 TDP1 CPT
Cn1c(C(=O)N2CCCC(C(=O)NCc3ccc4c(c3)OCO4)C2)cc2sccc21 (stereo not given)	u	6%	14%	-6%	23µM*	u
CCOC(=O)c1c(-c2cccs2)csc1NC(=O)CN(CC)CC	-23%	0%	u	-16%	u	u
CCCCCOc1ccc(C(=O)Nc2ccc(-c3ccccc3)cc2)cc1	x	x	x	-26%	x	x
CN(C)C(=O)CNC(=O)c1ccc(C(F)(F)F)cc1	x	x	x	45%	x	x
COc1ccc(OC)c(CCNC(=O)c2cc3cccc4c3n2CC(C)S4)c1 (stereo not given)	x	x	x	-25%	5.2µM*	5.8µM*
CC(=O)N1Cc2cc(C(=O)NCC(F)(F)F)nc(-c3cccc(-c4cccnc4)c3)c2[C@H]1CCO	x	x	x	3%	-19%	-20%
CS(=O)(=O)Nc1cccc(C2=NN(C(=O)c3ccco3)C(c3cccs3)C2)c1 (stereo not given)	6.5µM*	-4%	9%	-19%	u	u
Cc1ccc(S(=O)(=O)N2CCCCC2)cc1C(=O)N(CCc1ccccc1)Cc1ccccc1	-18%	x	x	-20%	10µM*	8.2µM*
Cc1ccc(NC(=O)N2CCC3(CC2)CC(Cc2nc(-c4ccccc4)no2)CCO3)cc1C (stereo not given)	x	x	x	2%	x	x
CCc1nc2ccccc2c(=O)n1NC(=O)c1c(O)c2ccccc2[nH]c1=O	-27%	2%	-5%	0%	18µM*	21µM*
C=CCOc1nc2c(c(=O)n(C)c(=O)n2C)n1Cc1ccccc1Cl	-14%	u	-9%	4%	23µM*	16µM*
Cc1ccc(NCc2nc3ccccc3n2CCOc2ccccc2)cc1	u	u	u	1%	18µM*	u
Cn1c(C(=O)NCc2ccc(Cl)cc2)cc2c(=O)n(C)c3ccccc3c21	x	x	x	-15%	-11%	19%
O=C1C=C(Nc2cccc3cccnc23)c2ccccc2C1=O	u	10µM*	10µM*	u	7.3µM*	5.8µM*
Cc1ccc(-c2c(C(=O)NCc3ccc(F)cc3)oc(=O)c3ccccc23)cc1	u	-1%	-9%	-10%	21µM*!	u
O=C(c1ccc(-c2ccccc2)cc1)N(Cc1cccs1)C1CC1	x	x	x	-3%	x	x
Cc1ccc(C(=O)NC2CCN(c3ccc(F)cc3)C2=O)s1 (stereo not given)	x	x	x	37%	x	x
CN(CC(=O)Nc1ccc(S(=O)(=O)N2CCCC2)cc1)Cc1ccc(Cl)cc1Cl	u	-16%	0%	-29%	u	18µM*
CCOCCCN1C(=O)c2[nH]nc(-c3ccccc3O)c2C1c1ccc(CC)cc1 (stereo not given)	x	x	x	u	16µM*	21µM*
COc1ccc(CNC(=O)CSc2nc3ccccc3nc2N2CCCCC2)cc1	x	x	x	66%	x	x
CS(=O)(=O)c1ccc(-c2nnc(NC(=O)c3cccc(N4C(=O)CCC4=O)c3)o2)cc1	13%	x	x	-7%	-1%	20%
O=C(Nc1ccccc1)C1=C[C@H](c2csc3ccccc23)C[C@H](OCc2ccc(CO)cc2)O1	u	16%	u	1%	16µM*	16µM*
Fc1cc(Br)ccc1NC(=S)Nc1ccccc1	u	u	u	u	u	-8%
